Screens: PubChem, Sanford-Burnham Center for Chemical Genomics
TROY signal inh: inhibitors of TROY-dependent NF-kB signaling; actives 0.98% (n = 360,000); AID 1347056; inhibition, % at 10 µM; Q293 LMP1-TROYcd NF-kB luciferase reporter, 4 h;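 active means compounds whose plate-normalised and pattern-corrected inhibition of the luciferase reporter signal at the single screening dose is 50% or more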
Peg3 promoter: Peg3 promoter activity inhibition. HeLa PEG-Prom luciferase reporter, luminescence, overnight. inhibition, % at 20 µM. actives 1.7% (n = 360,000). AID 588405;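 active means inhibition of at least 50% at 20 µM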
HIF-2a inh: blocks HIF-2a reporter activity | 786-0 RCC cells HIF-2a reporter, luciferase luminescence, overnight | inhibition, % at 18.8 µM | actives 0.72% (n = 360,000);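 active means inhibition of the luminescence signal of 40% or more relative to plate controls, in a single-dose primary screen at 18.75 µM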
KKLEB tox: reduces viability of KKLEB cystic fibrosis airway cells | actives 0.36% (n = 360,000) | activity change (cytotoxicity), % at 5 µM | KKLEB CF airway cells viability, ATPlite luminescence, overnight; active compounds read low; cells stimulated with P. aeruginosa culture filtrate;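 active means corrected activity change at or below -50% at 5 µM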
CF NFkB block: blocks PAF-induced NF-kB reporter in cystic fibrosis cells; actives 0.86% (n = 360,000); KKLEB NF-kB-GFP reporter, GFP fluorescence overnight; inhibition, % at 5 µM; AID 588850;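 active means at least 50% inhibition at 5 µM, scaled per plate between neutral and stimulator controls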;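 further: PAF is a Pseudomonas aeruginosa culture filtrate used as stimulus; plate controls were PAF-stimulated DMSO wells for no effect and unstimulated DMSO wells for full effect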
TWEAK-Fn14 inh: TWEAK-Fn14 signaling inhibition; TWEAK-stimulated Fn14 reporter cells, luciferase luminescence, 8 h; inhibition, % at 10 µM; actives 2% (n = 360,000); in the data active means inhibition above about 50%
Active calls of the source: *; · = no result shown. Sampled rows, rich in hits. Any-hit rate of the full collection: about 3.9%.

SMILES	TROY signal inh	Peg3 promoter	HIF-2a inh	KKLEB tox	CF NFkB block	TWEAK-Fn14 inh
C=CCn1c(C)cc(C(=O)CSc2nnc(C3CC3)n2C2CC2)c1C	-22.3	-121.8	-126.4	2.4	-3.7	-12.8
Cc1cc(C(=O)N/N=C2\CCCC(=O)C2)c(C)n1-c1ccccc1	74.9*	-51.9	-79.5	-9.1	18.6	42.7
Cc1ccc(CNC(=O)CN2NS(=O)(=O)c3ccccc3C2=O)cc1	-16.9	-1.9	3.6	15.4	-13.1	-15.0
Cc1c(S(=O)(=O)Nc2ccc3c(c2)OCCO3)cnn1C	0.1	4.1	13.2	5.2	-1.2	37.3
Cc1c(NC(=O)c2cc3c(s2)-c2ccccc2OC3)cccc1[N+](=O)[O-]	44.1	-38.5	-96.1	21.5	-25.1	62.0*
NC(c1csc(Nc2ccc(C(=O)c3ccccc3)cc2)n1)C1CCCCC1 (stereo unspecified)	20.6	97.3*	2.8	-10.1	36.1	7.2
CC(C)(C)c1ccc(C(=O)Nc2cccc3c(=O)[nH][nH]c(=O)c23)cc1	52.8*	-112.6	11.2	-5.9	14.8	80.0*
CCN(CC)CP(=O)(c1ccccc1)c1ccccc1	19.1	9.6	9.1	-7.9	3.1	-9.3
COC(=O)c1ccc(N=c2sc(C(=O)OC)cc(=O)n2C)cc1	-5.6	33.2	25.2	-6.5	9.2	45.0
COc1ccc(NC(=O)c2cc(C(C)C)on2)c(OC)c1	-56.6	-317.1	-234.3	-0.6	-5.7	-5.7
O=C(/C=C/c1ccccc1Cl)c1ccccc(=O)c1O	37.2	71.0*	9.5	-22.4	-50.9	35.0
Cc1ccc(C)c(C(=O)CN2C(=O)c3ccccc3S2(=O)=O)c1	27.0	1.1	-52.6	-0.3	8.6	60.1*
O=[N+]([O-])c1ccc(N2N=C(c3ccccc3)CC2c2ccccc2O)cc1 (stereo unspecified)	59.9*	53.0*	-0.1	-37.1	40.8	81.4*
CCOCCOC(=O)C1=C(C)N(C)C(=O)NC1c1ccccc1Cl (stereo unspecified)	·	19.2	5.3	-1.5	0.1	53.1*
COc1ccc(-c2cc(CCCC(=O)NCc3ccccn3)no2)cc1	17.6	-50.6	-17.3	-1.0	2.9	86.5*
CCOC(=O)c1c(-c2ccccc2)nnn1-c1nc(OCC)nc(N2CCCCC2)n1	9.9	52.7*	9.3	10.2	4.5	52.5*
COc1ccc(C2c3ccc(O)cc3Oc3ncn(Cc4ccco4)c(=N)c32)cc1OC (stereo unspecified)	-0.7	12.3	20.2	-20.6	8.3	-3.5
COc1ccccc1CNc1nc(NCc2ccccc2SC)c2sccc2n1	54.9*	39.1	9.1	-8.7	15.2	90.5*
CSc1c(CC(=O)Nc2ccccc2)n(C)c2ccccc12	-23.8	25.3	-36.3	-3.7	13.6	-93.1
CN(C)CCCNc1c2c(nc3ccccc13)CCC2	-2.0	-10.0	15.0	-1.4	-11.5	-14.2
COc1ccccc1N1CCN(C2CCCN(C(=O)c3ccoc3)C2)CC1 (stereo unspecified)	-16.7	-8.6	1.8	3.2	10.0	-0.3
CCC(=NCc1ccco1)c1c(C(F)(F)F)[nH]n(-c2nc3ccccc3s2)c1=O	-28.7	-373.8	-49.7	2.2	-13.0	87.0*
Cn1nc([N+](=O)[O-])nc1Sc1ccc(Cl)cc1	14.7	2.4	3.8	7.0	4.8	-3.1
COc1ccccc1CNC(=O)C1CCN(C(=O)NC2CCCCC2)CC1	-14.9	-0.2	18.3	11.6	7.6	12.5
CN1CCN(C(c2ccc(Br)cc2)c2cc(Cl)c3cccnc3c2O)CC1 (stereo unspecified)	-3.7	41.1	49.9*	-9.3	41.2	13.9
SMILES	TROY signal inh	Peg3 promoter	HIF-2a inh	KKLEB tox	CF NFkB block	TWEAK-Fn14 inh
CC1Cc2nc(SCC(=O)Nc3ccc4c(c3)OCCO4)n(C)c(=O)c2S1 (stereo unspecified)	71.1*	12.7	-2.6	-4.9	-8.1	41.8
O=C(NC1CC1)C1=C[C@@H](c2c[nH]c3ccccc23)C[C@@H](OCCCCO)O1	-5.7	-2.8	-4.4	13.5	-25.3	-5.3
O=C(Nc1ccccc1F)c1ccc(C(=O)c2ccccc2)cc1	-21.1	-293.7	-268.4	-10.6	-14.7	-41.0
Cc1cc(S(=O)(=O)N2CCOCC2)ccc1OCC(=O)NCCN1CCOCC1	-1.2	-6.8	5.0	9.0	-4.6	-0.2
COC(=O)c1ccc(COc2cccn3c(N(C)C(=O)CCC4CCCC4)c(C)nc23)cc1	45.0	22.8	2.8	-7.9	10.3	51.7*
CC1CCC(=C(C#N)c2nc(-c3cc4ccccc4oc3=O)cs2)CC1 (stereo unspecified)	47.2	-302.1	-242.2	-11.5	7.1	54.0*
CCN1CCN(CCNC(=O)c2ccc(/C=C3/Sc4ccccc4N(Cc4ccccc4C)C3=O)cc2)CC1	41.9	86.6*	18.5	-76.9*	42.6	-76.0
C=CCN(c1ccccc1OC)S(=O)(=O)c1cccc(C(=O)OCC(=O)c2c[nH]c3ccccc23)c1	17.0	27.9	7.4	0.5	4.3	84.7*
CCCCC(=O)NC(c1ccc(OC)c(OC)c1)c1c(O)ccc2ccccc12 (stereo unspecified)	-5.0	11.1	4.8	0.4	3.9	16.9
N#CC(C#N)=C1C=CC=CN1/C(=C\c1ccccc1)C(=O)c1cccs1	-27.4	11.8	-38.4	-25.5	12.6	-6.9
CN(C)CC1CCCCC1OC(=O)c1ccc(Cl)cc1 (stereo unspecified)	16.4	3.4	6.7	8.5	9.9	1.3
NS(=O)(=O)c1ccc(CNC(=O)Cc2ccccc2[N+](=O)[O-])cc1	-0.6	21.0	14.5	1.9	2.5	2.6
Nc1nc(N)c2cc(S(=O)(=O)c3cccc(C(F)(F)F)c3)ccc2n1	22.2	22.4	28.9	-19.4	27.4	18.4
COc1ccc(CNn2c(-c3cccs3)nc3ccccc3c2=O)cc1OC	9.1	52.8*	-2.6	-13.0	-14.0	12.3
Cc1n[nH]c(=S)n1/N=C/c1c(O)ccc2ccccc12	21.9	57.3*	13.9	-0.1	3.0	1.4
Cc1nc2ccc(F)cc2cc1C(=O)NCC1CCCO1 (stereo unspecified)	22.9	-1.3	13.8	-88.8*	-6.6	32.8
Cc1ccc(CN2CCNC(=O)C2CC(=O)NCCCn2cccn2)o1 (stereo unspecified)	16.9	-0.2	8.7	-3.2	-17.9	7.6
O=C(Nc1ccc(N2CCCCC2)cc1)c1ccccn1	87.4*	90.7*	93.0*	-76.9*	-5.0	100.3*
CCN1C(=O)/C(=C/N(C)C)c2ccccc21	-13.4	57.4*	15.4	-2.9	4.0	-16.2
O=C(CSc1ncnc2sccc12)Nc1ccccc1	-10.8	-23.6	-59.7	-1.7	-20.2	-33.5
COc1ccc([N+](=O)[O-])cc1NCc1c(F)cccc1F	3.9	7.6	7.8	8.2	9.1	58.8*
O=C1/C(=N\S(=O)(=O)c2cccs2)C([n+]2cccc(Cc3ccccc3)c2)=C([O-])c2ccccc21	28.4	34.4	1.9	-3.4	56.4*	32.1
